# Measured values as given in ChEMBL document CHEMBL3988442, “University of Dundee, Small-Polar-MMV Screening Library” (2021).
# Hit rate of the full screen: of about 48,000 compounds, about 13,000 (27%) showed an effect of 50% or more. The list shows a part of the results.
# Tested on: Wolbachia pipientis
# Experiment: Anti-Wolbachia Cell-Based Screen
# Format: functional
# Design: scale not given: in the data most compounds retested in dose-response had high values
# Details: 5 µM
row,Structure (SMILES),Percent Effect [%]
1,CNC(=O)c1ccc(-n2c(COCC(=O)O)nc3c(C)cccc32)o1,-7.772
2,Cc1ccoc1C(=O)NC(CC(C)C)C(=O)N1CCC(CO)CC1 (stereo unspecified),-14.58
3,O=C(NCc1ccccn1)N(Cc1ccc(F)cc1F)C1CC1,-2.472
4,COCCn1cc(NC(=O)NCC(C)N2CCOCC2)cn1 (stereo unspecified),-7.646
5,COc1ccc(-c2c[nH]c([C@@H]3COCCN3)n2)cc1,-8.862
6,CC(=O)Nc1nc(C(=O)NCCOc2ccc(C)cc2)cs1,-6.104
7,Cc1cc(C)n(CC2CCCCN2CCCS(N)(=O)=O)n1 (stereo unspecified),6.399
8,Cc1nc(Oc2ccccc2F)sc1C(=O)O,91.89
9,Cc1noc(C)c1Cc1nc(C2CC2)no1,-12.44
10,CCN(CC)S(=O)(=O)CCNc1nnc(C(C)C)s1,4.911
11,CCN(Cc1noc(CC(C)C)n1)Cc1cccc(F)c1O,21.71
12,Cc1cc(C)n(CC(C)NCc2nncn2C2CCCCC2)n1 (stereo unspecified),-18.85
13,O=C(O)c1ccc2c(CN3CCCC3)c[nH]c2c1,-9.8
14,CCS(=O)(=O)NCCNC(=O)c1cnc(-c2ccccc2)nc1,1.605
15,CN1CCCN(C[C@@H]2CN(c3nc(C(N)=O)cs3)C[C@@H]2CO)CC1,120.2
16,Fc1ccc(CN2CCCN(Cc3cscn3)CC2)cc1,-1.277
17,Cc1nnc2n1CCN(C(=O)c1cnc3c(cnn3CC(C)C)c1)C2,-2.285
18,CCOCc1ncn2c1CN(S(=O)(=O)c1cccc(C)c1)CC2,-2.947
19,CS(=O)(=O)N1CCOCC2(CN(Cc3nccs3)CCO2)C1.O=C(O)C(F)(F)F (stereo unspecified),6.136
20,COc1ccc2[nH]nc(CN3CCC(C(=O)N4CCCCC4)CC3)c2c1,-39.46
21,Cc1cnn(CCCNC(=O)C2CCCCN2Cc2ccncc2)c1 (stereo unspecified),-11.5
22,Fc1cnc(N2CC[C@@H](N3CCOCC3)[C@@H]2Cc2ccncc2)nc1.O=C(O)C(F)(F)F.O=C(O)C(F)(F)F,-1.872

row,Structure (SMILES),Percent Effect [%]
1,CC(C)OCCCNC(=O)c1ccc(-c2ccco2)[nH]c1=O,-5.072
2,Cc1cc(NC(=O)c2ccc(N3CCOCC3)c(F)c2)[nH]n1,-5.615
3,O[C@H]1Cc2ccccc2[C@H]1n1ccnc1-c1cc2n(n1)CCNC2,-8.508
4,COc1cc(NC(=O)NC2CC2)ccc1N1CCOC1=O,-6.648
5,CC(C)(C)c1cnc(CN2CCCC2Cn2cccn2)o1 (stereo unspecified),3.93
6,O=C(CCc1ccc2c(c1)OCO2)Nc1cccnc1-n1cncn1,6.275
7,CNc1ncc(CN(C)C(=O)[C@@]23CNC[C@@H]2CN(C(=O)C2CC2)C3)cn1,-3.257
8,NCc1cn(-c2ccccc2C(=O)NCc2ccccc2)cn1,2.452
9,CCOc1cc(CNC(=O)NC2CC=CC2)ccc1OC(F)F,-3.557
10,COCC(=O)N(C)Cc1ccc(OCc2cccs2)cc1,1.693
11,Cc1nn(C)cc1CNC(=O)c1cn(CCC2CCCCN2)nn1 (stereo unspecified),3.544
12,CN(C)CCn1ccnc1C1CCN(C(=O)CCC(F)(F)F)CC1,-12.98
13,COc1cccc(OCCNCc2c(C)nn(C)c2N(C)C)c1,-5.717
14,CC(C)C(=O)N1CCCC2(CC(C(=O)NCc3cccnc3)=NO2)C1.O=C(O)C(F)(F)F (stereo unspecified),-6.89
15,CC(=O)N1CCO[C@@H]2CN(C(=O)c3ccc4ccccc4c3)CC[C@@H]2C1,3.224
16,Cc1nc(CN2C(=O)CCC23CCN(c2ncccn2)CC3)cs1.O=C(O)C(F)(F)F,11.75
17,Cc1ccsc1CN(C)c1cc(N2CCOCC2)ncn1,-30.66
18,Cc1cc(NC(=O)c2nc(N3CCCC3)ncc2Cl)ccc1Br,7.259
19,O=C(c1cc2cccc(F)c2[nH]1)N1C[C@@H](O)[C@H](N2CCCC2)C1,132.3
20,CCN(CC)CCCN1CCN(c2nc(C)cnc2C)CC1,20.67
21,O=C(CN1CCCC1Cn1cccn1)NC1CCOCC1 (stereo unspecified),-8.305
22,CN1CCCn2c(nc(CNC(=O)c3nccn3C)cc2=O)C1.O=C(O)C(F)(F)F.O=C(O)C(F)(F)F,-10.78

row,Structure (SMILES),Percent Effect [%]
1,OCc1ccc(CN2CCC(n3cc(-c4ccsc4)nn3)CC2)o1,-3.234
2,Cc1ccc(N2CCC3(CCN(Cc4nccs4)CC3)CC2)nn1,5.38
3,CC(C)(C)c1nnc(CN2CCOC(Cn3cccn3)C2)o1 (stereo unspecified),-7.281
4,CCn1nnc2c1C(COCC(=O)N(C)C)CN(Cc1ccoc1)C2 (stereo unspecified),95.43
5,CC(C)n1cnc(C2CN(C)c3ccc(C(=O)NCC4CC4)cc32)n1 (stereo unspecified),-10.28
6,Cc1nc(N2CCCC2)nc2c1CCN(C(=O)c1ccoc1C)CC2,99.57
7,CCN(CC1CCOC1)C(=O)c1ccccc1S(C)(=O)=O (stereo unspecified),84.82
8,CCc1c(C)nc2ccccc2c1N1CCC(C(=O)NC)CC1,-7.875
9,Cc1ncnc2c1CCN(C(=O)c1cccc(F)c1)CC2,-5.781
10,c1ccc(-c2nnc3sc(CCN4CCCCCC4)nn23)cc1,117.6
11,CC1(C)CC(N(Cc2ccccc2)Cc2c[nH]cn2)CC(C)(C)N1.O=C(O)CC(O)(CC(=O)O)C(=O)O,113.6
12,CCOC(=O)CC(C)NC(=O)c1cn(Cc2ccccc2F)nn1 (stereo unspecified),-6.246
13,CC(C)(C)CC(=O)N1CCCC2(CC(C(=O)Nc3ccccc3)=NO2)C1 (stereo unspecified),98.19
14,COCCn1cc(C(=O)N2CCCC2c2cccc(C)c2)ccc1=O (stereo unspecified),1.918
15,Cc1csc(C(Cc2ccsc2)NC(=O)c2cc(=O)n(C)c(=O)n2C)n1 (stereo unspecified),142.4
16,Cc1ncoc1C(=O)N1C[C@@H]2COC[C@]2(c2nnc(C3CC3)o2)C1,19.81
17,COCCN1CCN(CC(O)c2cc(OC)ccc2OC)CC1 (stereo unspecified),7.391
18,COc1ccc(CN2CCC[C@H]2c2nc(-c3cncnc3N)no2)cc1,-2.568
19,Cn1nc(COCC2CC2)c2c1CCN(Cc1ccco1)C2.O=C(O)C(F)(F)F,-12.11
20,Cc1nccc([C@@H]2C[C@H]3CN(S(=O)(=O)c4ccccc4)C[C@H]3O2)n1,93.7
21,CN(C)c1cncc(C2CCCN(c3cnccn3)C2)n1 (stereo unspecified),69.21
22,CC(C)=CCN1CCN(CCCOc2ccccc2)[C@H]2CS(=O)(=O)C[C@H]21,-8.839

row,Structure (SMILES),Percent Effect [%]
1,CO[C@@H]1CCN(S(=O)(=O)c2cccs2)[C@H]1Cc1ccccc1,7.736
2,CN(C)CCN1C(=O)CCC12CCCN(C(=O)CC1CC1)CC2 (stereo unspecified),109.9
3,COC[C@@]12CC[C@@H](N3CCOCC3)C[C@H]1CCN(c1ncccn1)C2,-5.007
4,CCN(CC)C(=O)CN1CCCC(c2nc(C)c3c(n2)N(C)CCC3)C1 (stereo unspecified),160
5,Cc1nc(S(=O)(=O)CCn2cccn2)n(C2CCCC2)c1C,-3.165
6,O=C(NCC1CC1)C1CCC2(CCN(C(=O)c3cccs3)CC2)O1 (stereo unspecified),94.19
7,CSc1c[nH]nc1NS(=O)(=O)c1cc(F)ccc1C,-3.23
8,COC1CCN(C(=O)c2c(Cl)c3ccccc3n2C)CC1,-0.1607
9,Cc1cc(C)c2[nH]c(=O)c(CN3CCCC4(C3)CN(C)C(=O)O4)cc2c1 (stereo unspecified),-2.953
10,Cc1nc(CN2CCC3(CCCN(Cc4cccnc4)C3)C2=O)cs1.O=C(O)C(F)(F)F.O=C(O)C(F)(F)F.O=C(O)C(F)(F)F (stereo unspecified),115.5
11,Cc1n[nH]c(C)c1-c1nccnc1CC1CCN(S(C)(=O)=O)C1 (stereo unspecified),111.1
12,CN1CCN(c2cc(CNCc3cccc4c3OCO4)ccn2)CC1,11.73
13,CN1CCCN(C(=O)c2nnn(-c3ccc(C(F)(F)F)cc3)n2)CC1,20.55
14,CC(C)(C)OC(=O)N1CCC[C@H](NCc2cc[nH]c2)C1,-5.919
15,CCN1CCc2c(sc3c2C(=O)NC(/C=C/c2ccco2)N3)C1 (stereo unspecified),144
16,Cn1cc(C[C@H]2[C@@H](O)CCN2C(=O)C2CC=CC2)cn1,-1.047
17,CCN1CC(CN(C)Cc2nc(-c3ccc(C)o3)oc2C)CC1=O (stereo unspecified),106.5
18,O=C(CSC1=NS(=O)(=O)c2cc(F)ccc2N1)Nc1cccc(Cl)c1,1.822
19,Cc1nn(C)c2nc3c(c(C(=O)/N=c4\[nH]nc(C(C)C)s4)c12)CCC3,112.1
20,CCCC(=O)NCc1ccc(N2CCCCC2)cc1,-2.635
21,CCOc1ccc(C(=O)NC2CCN(c3ncccn3)CC2)cc1C,5.908
22,Cc1cc(C)n(CC2CN(CC(=O)NC3CCCCC3)CCO2)n1 (stereo unspecified),116.8

row,Structure (SMILES),Percent Effect [%]
1,CC1CCN(S(=O)(=O)NCC2CCOc3ccccc3C2)CC1 (stereo unspecified),-7.362
2,CCc1n[nH]c(C(=O)N2CCCC3(CN(C)C(=O)O3)C2)c1C (stereo unspecified),-7.274
3,CC(C)(NCc1cccc(O)c1)c1ccc2c(c1)OCO2,4.523
4,COc1ccc(OCC(=O)NS(=O)(=O)c2ccc(Br)s2)cc1,71.28
5,Cn1cc(C(=O)NC2CCN(Cc3ccn(C)c(=O)c3)CC2)cn1,-2.603
6,Cc1c(C2CC2)n[nH]c1NC(=O)C1CCCN(C(=O)NCC(C)C)C1 (stereo unspecified),117.7
7,Cc1ccc(S(=O)(=O)N2CCN(CCC(N)=O)CC2)s1,97.05
8,Fc1ccc(OCCCN2CCCC(Cn3cncn3)C2)cc1 (stereo unspecified),107.3
9,CCc1ncc(CN2CCCC3(CCC(=O)N(CCC(C)C)C3)C2)cn1 (stereo unspecified),-16.36
10,CN(C)C(=O)CN1CCC2(CCCN(Cc3ccsc3)C2)C1=O (stereo unspecified),-8.794
11,O=C(NCc1cc[nH]n1)NCC(c1ccccc1Cl)N1CCCC1 (stereo unspecified),3.552
12,COCCN1CCCC(O)(CN2CCN(c3cnccn3)CC2)C1=O (stereo unspecified),-3.22
13,Cn1cnc2c1C(COCC1CC1)CN(C(=O)c1cscn1)C2.O=C(O)C(F)(F)F (stereo unspecified),-8.988
14,COCCN1C[C@@H](C)[C@@]2(COCCN(C(=O)Cc3ccccc3)C2)C1.O=C(O)C(F)(F)F,-3.108
15,CNc1cccc(C2CCCN(C(=O)c3coc(C)n3)C2)n1 (stereo unspecified),115.1
16,Cc1cnn(C(C)C2CC2)c1NC(=O)c1ccco1 (stereo unspecified),-0.6057
17,Cc1ccc(C(=O)N2CCCN(Cc3cscn3)CC2)o1,108
18,NC(=O)CN1C(=O)CO[C@H]2CN(Cc3ccc(F)c(F)c3)C[C@H]21,0.7627
